The record followed here is PubChem BioAssay (NCI).

Compounds without any hit were thinned out: in the full panel of roughly 79,000, 15% have a hit. A number with no mark means an inactive call. Activity calls are given as the source filed them. Rule as the data show it: active = growth inhibition above about 70%; inactive = the rest.

Assay [1] is described as follows: NCI Yeast Anticancer Drug Screen. Data for the rad50 strain (AID 155).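 Also: 0% = growth of vehicle-only cultures of the same strain.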 The conditions noted are these: S. cerevisiae rad50 strain growth inhibition, hits give high values. In outline: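 Vehicle-treated cultures provide the reference for the growth inhibition reported for compound-exposed, repair-deficient yeast.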
Assay [2] in a line: NCI Yeast Anticancer Drug Screen. Data for the mec2-1 strain (AID 157). The following applies: S. cerevisiae mec2-1 strain, hits give high values. In outline:
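Vehicle-treated cultures served as reference for growth inhibition of compound-exposed mec2-1 yeast.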

Assay [3] is described as follows: NCI Yeast Anticancer Drug Screen. Data for the sgs1 mgt1 strain (AID 161).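 Also: 0% = growth of cultures given vehicle only.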 The following applies: S. cerevisiae sgs1 mgt1 strain, hits give high values. In outline:
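Test agents were incubated with a DNA-repair-mutant yeast strain. Growth was then read and compared against vehicle-treated controls.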

A short description of assay [4]: NCI Yeast Anticancer Drug Screen. Data for the cln2 rad14 strain (AID 165).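 Also: 0% = growth equal to vehicle treated cultures.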 The following applies: S. cerevisiae cln2 rad14 strain, hits give high values. Put shortly:
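Each compound was tested on cln2 rad14 yeast. Inhibition of growth was calculated against vehicle-exposed controls.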

Assay [5] can be described thus: NCI Yeast Anticancer Drug Screen. Data for the bub3 strain (AID 167). The following applies: S. cerevisiae bub3 mutant strain, hits give high values. Put shortly: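 Mutant yeast screening strain plus compound; vehicle-treated cultures serve as the 0% inhibition reference.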
The nature of assay [6]: NCI Yeast Anticancer Drug Screen. Data for the mlh1 rad18 strain (AID 175). The conditions noted are these: S. cerevisiae mlh1 rad18 strain growth inhibition, hits give high values. In outline: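 Vehicle-treated cultures served as the reference for growth inhibition in a yeast strain carrying DNA damage repair alterations exposed to each compound.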
The mark [7] stands for this setting: at 5.0 µM (retest, dose inferred, filed as 0.5).
Setting [8] is: at 50.0 µM (retest, dose inferred, filed as 5.0).

With `CC1=CC(C)(C)Nc2cc(N)ccc21`, the growth inhibition in assay [1] (setting [7]) is -166%; in assay [1] (setting [8]) it was -193%; in assay [1] (at 50.0 µM), 50.5%; in assay [2] (setting [7]), -49%; in assay [2] (setting [8]) it was -65%; in assay [2] (at 50.0 µM), 20.6%. Further, the growth inhibition in assay [3] (setting [7]) was -64%; in assay [3] (setting [8]) it was -72%; in assay [3] (at 50.0 µM), 43.8%; in assay [4] (setting [7]), -54%; in assay [4] (setting [8]) it was -82%; in assay [4] (at 50.0 µM), -35.5%. Moreover, the growth inhibition is -74% in assay [5] (setting [7]); -85% in assay [5] (setting [8]); 39.3% in assay [5] (at 50.0 µM); -148% in assay [6] (setting [7]); -136% in assay [6] (setting [8]); 54.5% in assay [6] (at 50.0 µM).
On to `O=C1C=CC(=O)N1c1ccc2c(c1)Cc1cc(Cl)ccc1-2`, for which the growth inhibition in assay [1] (setting [7]) is -48%; in assay [1] (setting [8]) it was 92% (active); in assay [1] (at 50.0 µM), 13.6%; in assay [2] (setting [7]), 8%; in assay [2] (setting [8]) it was 96% (active); in assay [2] (at 50.0 µM), 78.3% (active). Further, the growth inhibition was -5% in assay [3] (setting [7]); 93% (active) in assay [3] (setting [8]); 79.2% (active) in assay [3] (at 50.0 µM); -3% in assay [4] (setting [7]); 27% in assay [4] (setting [8]); -72% in assay [4] (at 50.0 µM). The growth inhibition in assay [5] (setting [7]) was 11%; in assay [5] (setting [8]) it was 82% (active); in assay [5] (at 50.0 µM), 72.3% (active); in assay [6] (setting [7]), 26%; in assay [6] (setting [8]), 97% (active); in assay [6] (at 50.0 µM), 68.9%.
Take `CCCCCCCCCCCC[n+]1ccc(C)cc1`: the growth inhibition in assay [1] (setting [7]) is 33%; in assay [1] (setting [8]), 99% (active); in assay [1] (at 50.0 µM), 98.2% (active); in assay [2] (setting [7]), 76% (active); in assay [2] (setting [8]) it was 100% (active); in assay [2] (at 50.0 µM), 99.2% (active). The growth inhibition in assay [3] (setting [7]) is 33%; in assay [3] (setting [8]), 99% (active); in assay [3] (at 50.0 µM), 99% (active); in assay [4] (setting [7]), 20%; in assay [4] (setting [8]), 99% (active); in assay [4] (at 50.0 µM) it was 96.8% (active). For the same compound, the growth inhibition in assay [5] (setting [7]) was 80% (active); in assay [5] (setting [8]), 99% (active); in assay [5] (at 50.0 µM) it was 98.9% (active); in assay [6] (setting [7]), 18%; in assay [6] (setting [8]), 99% (active); in assay [6] (at 50.0 µM), 98.3% (active).
On to `O=C1CCC(c2ccccc2)=NN1c1nc2ccccc2s1`, for which the growth inhibition in assay [1] (setting [7]) was 5%; in assay [1] (setting [8]), 90% (active); in assay [1] (at 50.0 µM), 98.3% (active); in assay [2] (setting [7]), -3%; in assay [2] (setting [8]), 79% (active); in assay [2] (at 50.0 µM), 99.2% (active). The growth inhibition in assay [3] (setting [7]) was 0%; in assay [3] (setting [8]), 85% (active); in assay [3] (at 50.0 µM), 99.2% (active); in assay [4] (setting [7]), -3%; in assay [4] (setting [8]), 83% (active); in assay [4] (at 50.0 µM) it was 99% (active). Further, the growth inhibition was -6% in assay [5] (setting [7]); 95% (active) in assay [5] (setting [8]); 99.3% (active) in assay [5] (at 50.0 µM); 4% in assay [6] (setting [7]); 93% (active) in assay [6] (setting [8]); 99.5% (active) in assay [6] (at 50.0 µM).
For `Cc1c2ccccc2cc2c1ccc1cccc(F)c12`, the growth inhibition is 4% in assay [1] (setting [7]); 90% (active) in assay [1] (setting [8]); 84.4% (active) in assay [1] (at 50.0 µM); 11% in assay [2] (setting [7]); 95% (active) in assay [2] (setting [8]); 48% in assay [2] (at 50.0 µM). Also, the growth inhibition in assay [3] (setting [7]) was 1%; in assay [3] (setting [8]) it was 87% (active); in assay [3] (at 50.0 µM) it was 80.7% (active); in assay [4] (setting [7]) it was 8%; in assay [4] (setting [8]), 93% (active); in assay [4] (at 50.0 µM) it was 23.9%. Besides, the growth inhibition in assay [5] (setting [7]) was 4%; in assay [5] (setting [8]), 91% (active); in assay [5] (at 50.0 µM), 79% (active); in assay [6] (setting [7]) it was 10%; in assay [6] (setting [8]) it was 92% (active); in assay [6] (at 50.0 µM), 59.1%.
Turning to `O=C1C=C/C(=C(/c2ccc(O)c(O)c2)c2ccccc2S(=O)(=O)O)C=C1O`, the growth inhibition in assay [1] (setting [7]) is 1%; in assay [1] (setting [8]), 0%; in assay [1] (at 50.0 µM), 11.8%; in assay [2] (setting [7]) it was 2%; in assay [2] (setting [8]), -25%; in assay [2] (at 50.0 µM), -0.5%. Further, the growth inhibition in assay [3] (setting [7]) was -2%; in assay [3] (setting [8]), 2%; in assay [3] (at 50.0 µM), 5.3%; in assay [4] (setting [7]), 5%; in assay [4] (setting [8]) it was -2%; in assay [4] (at 50.0 µM), 15.9%. Besides, the growth inhibition in assay [5] (setting [7]) was -40%; in assay [5] (setting [8]), -3%; in assay [5] (at 50.0 µM), -1.5%; in assay [6] (setting [7]) it was 2%; in assay [6] (setting [8]) it was 4%; in assay [6] (at 50.0 µM) it was 1.75%.
For `CSc1ccc(C(=O)C(=O)c2ccc(SC)s2)s1`, the growth inhibition in assay [1] (setting [7]) was 14%; in assay [1] (setting [8]), 11%; in assay [1] (at 50.0 µM) it was 26.6%; in assay [2] (setting [7]), -15%; in assay [2] (setting [8]), -8%; in assay [2] (at 50.0 µM), 39.5%. Moreover, the growth inhibition in assay [3] (setting [7]) was 14%; in assay [3] (setting [8]), 14%; in assay [3] (at 50.0 µM) it was 73.8% (active); in assay [4] (setting [7]), 0%; in assay [4] (setting [8]), 37%; in assay [4] (at 50.0 µM), 76.7% (active). For the same compound, the growth inhibition in assay [5] (setting [7]) was -2%; in assay [5] (setting [8]), 9%; in assay [5] (at 50.0 µM), 48.7%; in assay [6] (setting [7]), 4%; in assay [6] (setting [8]) it was 2%; in assay [6] (at 50.0 µM), -1.7%.
Regarding `COc1ccccc1C1c2cc3c(cc2OC(N2CCOCC2)C1C)OCO3` (stereo not given), the growth inhibition is 15% in assay [1] (setting [7]); 18% in assay [1] (setting [8]); 37.2% in assay [1] (at 50.0 µM); 9% in assay [2] (setting [7]); 9% in assay [2] (setting [8]); 14.2% in assay [2] (at 50.0 µM). Further, the growth inhibition in assay [3] (setting [7]) was 26%; in assay [3] (setting [8]) it was 47%; in assay [3] (at 50.0 µM), 26.4%; in assay [4] (setting [7]), 25%; in assay [4] (setting [8]), 56%; in assay [4] (at 50.0 µM) it was 18.3%. Also, the growth inhibition was 18% in assay [5] (setting [7]); 57% in assay [5] (setting [8]); 40.8% in assay [5] (at 50.0 µM); 9% in assay [6] (setting [7]); 32% in assay [6] (setting [8]); 59.5% in assay [6] (at 50.0 µM).
Consider `Clc1nc(Cl)c(Cc2ccccc2)c(Cl)n1`, for which the growth inhibition in assay [1] (setting [7]) was 43%; in assay [1] (setting [8]) it was 97% (active); in assay [1] (at 50.0 µM) it was 91% (active); in assay [2] (setting [7]), 50%; in assay [2] (setting [8]), 99% (active); in assay [2] (at 50.0 µM), 93.4% (active). In addition, the growth inhibition is 38% in assay [3] (setting [7]); 100% (active) in assay [3] (setting [8]); 90.7% (active) in assay [3] (at 50.0 µM); 34% in assay [4] (setting [7]); 94% (active) in assay [4] (setting [8]); 89.2% (active) in assay [4] (at 50.0 µM). The growth inhibition in assay [5] (setting [7]) is 49%; in assay [5] (setting [8]) it was 99% (active); in assay [5] (at 50.0 µM), 87.2% (active); in assay [6] (setting [7]), 78% (active); in assay [6] (setting [8]), 97% (active); in assay [6] (at 50.0 µM), 88.5% (active).
For `O=c1c2c(F)c(F)c(F)c(F)c2sc2nccn12`, the growth inhibition is 15% in assay [1] (setting [7]); 100% (active) in assay [1] (setting [8]); 89% (active) in assay [1] (at 50.0 µM); 40% in assay [2] (setting [7]); 100% (active) in assay [2] (setting [8]); 91.2% (active) in assay [2] (at 50.0 µM). The growth inhibition in assay [3] (setting [7]) is 2%; in assay [3] (setting [8]) it was 99% (active); in assay [3] (at 50.0 µM) it was 84.8% (active); in assay [4] (setting [7]) it was 5%; in assay [4] (setting [8]), 99% (active); in assay [4] (at 50.0 µM) it was 90.2% (active). For the same compound, the growth inhibition in assay [5] (setting [7]) is 27%; in assay [5] (setting [8]) it was 100% (active); in assay [5] (at 50.0 µM), 89.5% (active); in assay [6] (setting [7]), 46%; in assay [6] (setting [8]), 99% (active); in assay [6] (at 50.0 µM), 86.8% (active).
